According to PubChem BioAssay AID1159580 (chemical genetic matrix, 2015):
Out of some 5,500 compounds screened, about 2,000 (36%) were called active. Roughly 18% stayed inconclusive and do not appear here. Cut-off read from the data, not from the text of the source: active = normalized growth mostly below about 0.91 (no sharp cut-off); inconclusive = no clear call, values can overlap the other calls; inactive = mostly above about 0.92. This is one part of the list.

Assay: chemical genetic growth profiling, strain panel (AID 1159580);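 note: tested at 20 µM; growth read once vehicle control cultures reached saturation at 30 °C; 1 = growth at the plate median or of vehicle wells; lower values mean less growth of the strain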
Details: growth OD
[1] = S. cerevisiae deletion strains, locus YHR030C, strain SLT2, hits give low values
[2] = S. cerevisiae deletion strains, locus YHR079C, strain IRE1, hits give low values
[3] = S. cerevisiae deletion strains, locus YJL095W, strain BCK1, hits give low values
[4] = S. cerevisiae deletion strains, locus YJR066W, strain TOR1, hits give low values
[5] = S. cerevisiae deletion strains, locus YLR113W, strain HOG1, hits give low values
[6] = S. cerevisiae deletion strains, locus YNL183C, strain NPR1, hits give low values
[7] = S. cerevisiae deletion strains, locus YOR231W, strain MKK1, hits give low values
[8] = S. cerevisiae deletion strains, locus YPL256C, strain CLN2, hits give low values

Measured: normalized growth

CN1CCCC(n2nc(Cc3ccc(Cl)cc3)c3ccccc3c2=O)CC1 (centres undefined)
inactive: S. cerevisiae deletion strains, locus YAL021C, strain ccr4, hits give low values 1.01 | S. cerevisiae deletion strains, locus YAL026C, strain drs2, hits give low values 1 | S. cerevisiae deletion strains, locus YAL030W, strain snc1, hits give low values 0.999 | S. cerevisiae deletion strains, locus YBL061C, strain skt5, hits give low values 1 | S. cerevisiae deletion strains, locus YBR009C, strain hhf1, hits give low values 0.93 | S. cerevisiae deletion strains, locus YBR023C, strain chs3, hits give low values 1.02 | S. cerevisiae deletion strains, locus YBR171W, strain sec66, hits give low values 0.989 | S. cerevisiae deletion strains, locus YBR231C, strain swc5, hits give low values 0.984 | S. cerevisiae deletion strains, locus YBR279W, strain paf1, hits give low values 1.02 | S. cerevisiae deletion strains, locus YCL011C, strain gbp2, hits give low values 0.989 | S. cerevisiae deletion strains, locus YCL016C, strain dcc1, hits give low values 1.04 | S. cerevisiae deletion strains, locus YCL061C, strain MRC1, hits give low values 0.968 | S. cerevisiae deletion strains, locus YCL069W, strain vba3, hits give low values 0.988 | S. cerevisiae deletion strains, locus YCR088W, strain abp1, hits give low values 0.991 | S. cerevisiae deletion strains, locus YDL005C, strain med2, hits give low values 0.999 | S. cerevisiae deletion strains, locus YDL040C, strain nat1, hits give low values 1 | S. cerevisiae deletion strains, locus YDR001C, strain nth1, hits give low values 1 | S. cerevisiae deletion strains, locus YDR069C, strain doa4, hits give low values 0.996 | S. cerevisiae deletion strains, locus YDR159W, strain sac3, hits give low values 0.912 | S. cerevisiae deletion strains, locus YDR195W, strain ref2 0.972 | S. cerevisiae deletion strains, locus YDR297W, strain sur2, hits give low values 0.99 | S. cerevisiae deletion strains, locus YDR334W, strain swr1, hits give low values 0.981 | S. cerevisiae deletion strains, locus YDR335W, strain msn5, hits give low values 1.01 | S. cerevisiae deletion strains, locus YDR392W, strain spt3, hits give low values 0.772 | S. cerevisiae deletion strains, locus YEL003W, strain gim4, hits give low values 0.948 | S. cerevisiae deletion strains, locus YEL037C, strain rad23, hits give low values 0.992 | S. cerevisiae deletion strains, locus YEL061C, strain CIN8 (second series), hits give low values 0.983 | S. cerevisiae deletion strains, locus YER015W, strain faa2, hits give low values 0.966 | S. cerevisiae deletion strains, locus YER016W, strain bim1, hits give low values 1.03 | S. cerevisiae deletion strains, locus YER111C, strain swi4, hits give low values 1.01 | S. cerevisiae deletion strains, locus YER155C, strain BEM2 (second series), hits give low values 0.884 | S. cerevisiae deletion strains, locus YFR010W, strain ubp6, hits give low values 0.941 | S. cerevisiae deletion strains, locus YGL167C, strain pmr1, hits give low values 0.982 | S. cerevisiae deletion strains, locus YGL173C, strain kem1, hits give low values 0.964 | S. cerevisiae deletion strains, locus YGL227W, strain vid30, hits give low values 1 | S. cerevisiae deletion strains, locus YGL240W, strain doc1, hits give low values 0.942 | S. cerevisiae deletion strains, locus YGL253W, strain hxk2, hits give low values 1.02 | S. cerevisiae deletion strains, locus YHR013C, strain ard1, hits give low values 0.994 | S. cerevisiae deletion strains, locus YHR027C, strain rpn1, hits give low values 0.944 | [1] 1.03 | [2] 1.02 | S. cerevisiae deletion strains, locus YHR142W, strain chs7, hits give low values 1.02 | S. cerevisiae deletion strains, locus YJL092W, strain hpr5, hits give low values 0.981 | S. cerevisiae deletion strains, locus YJL095W, strain BCK1 (second series), hits give low values 0.996 | [3] 0.979 | S. cerevisiae deletion strains, locus YJL115W, strain asf1, hits give low values 1.02 | S. cerevisiae deletion strains, locus YJL129C, strain trk1, hits give low values 1.07 | S. cerevisiae deletion strains, locus YJL154C, strain vps35, hits give low values 0.992 | S. cerevisiae deletion strains, locus YJL164C, strain tpk1, hits give low values 0.964 | S. cerevisiae deletion strains, locus YJL166W, strain qcr8, hits give low values 0.96 | S. cerevisiae deletion strains, locus YJL187C, strain SWE1, hits give low values 1.01 | [4] 0.99 | S. cerevisiae deletion strains, locus YKL160W, strain elf1, hits give low values 1.04 | S. cerevisiae deletion strains, locus YKR026C, strain gcn3, hits give low values 0.995 | S. cerevisiae deletion strains, locus YKR091W, strain srl3, hits give low values 1 | S. cerevisiae deletion strains, locus YLL001W, strain dnm1, hits give low values 0.958 | S. cerevisiae deletion strains, locus YLL026W, hits give low values 1 | S. cerevisiae deletion strains, locus YLL041C, strain sdh2, hits give low values 0.99 | S. cerevisiae deletion strains, locus YLR027C, strain aat2, hits give low values 1.01 | [5] 0.975 | S. cerevisiae deletion strains, locus YLR221C, strain rsa3, hits give low values 0.954 | S. cerevisiae deletion strains, locus YLR258W, strain gsy2, hits give low values 1.02 | S. cerevisiae deletion strains, locus YLR262C, strain YPT6 (second series), hits give low values 1.06 | S. cerevisiae deletion strains, locus YLR320W, strain mms22, hits give low values 0.905 | S. cerevisiae deletion strains, locus YLR342W, strain FKS1, hits give low values 1 | S. cerevisiae deletion strains, locus YLR357W, strain rsc2, hits give low values 0.949 | S. cerevisiae deletion strains, locus YLR370C, strain arc18, hits give low values 1.02 | S. cerevisiae deletion strains, locus YLR384C, strain iki3, hits give low values 0.996 | S. cerevisiae deletion strains, locus YML120C, strain ndi1, hits give low values 0.95 | S. cerevisiae deletion strains, locus YMR058W, strain fet3, hits give low values 0.961 | S. cerevisiae deletion strains, locus YMR125W, strain sto1, hits give low values 0.983 | S. cerevisiae deletion strains, locus YMR129W, hits give low values 1 | S. cerevisiae deletion strains, locus YMR205C, strain PFK2, hits give low values 0.981 | S. cerevisiae deletion strains, locus YMR231W, strain pep5, hits give low values 1 | S. cerevisiae deletion strains, locus YNL071W, strain lat1, hits give low values 0.993 | [6] 0.975 | S. cerevisiae deletion strains, locus YNL209W, strain ssb2, hits give low values 0.993 | S. cerevisiae deletion strains, locus YNL248C, strain rpa49, hits give low values 1 | S. cerevisiae deletion strains, locus YNL322C, strain KRE1 (second series), hits give low values 1.01 | S. cerevisiae deletion strains, locus YNR049C, strain mso1, hits give low values 1 | S. cerevisiae deletion strains, locus YOR001W, strain rrp6, hits give low values 0.902 | S. cerevisiae deletion strains, locus YOR070C, strain gyp1, hits give low values 1.01 | S. cerevisiae deletion strains, locus YOR080W, strain dia2, hits give low values 0.98 | S. cerevisiae deletion strains, locus YOR083W, strain WHI5, hits give low values 0.966 | S. cerevisiae deletion strains, locus YOR106W, strain vam3, hits give low values 0.993 | [7] 0.993 | S. cerevisiae deletion strains, locus YOR265W, strain rbl2, hits give low values 0.998 | S. cerevisiae deletion strains, locus YOR270C, strain vph1, hits give low values 0.93 | S. cerevisiae deletion strains, locus YOR290C, strain snf2, hits give low values 1.01 | S. cerevisiae deletion strains, locus YPL051W, strain arl3, hits give low values 1.05 | S. cerevisiae deletion strains, locus YPL078C, strain atp4, hits give low values 1.01 | S. cerevisiae deletion strains, locus YPL106C, strain sse1, hits give low values 1.08 | S. cerevisiae deletion strains, locus YPL240C, strain hsp82, hits give low values 1 | [8] 1.01
active: S. cerevisiae deletion strains, locus YDR137W, strain rgp1, hits give low values 1.25 [resistant]

O=C1CCO1
inactive: [1] 0.984 | [2] 0.99 | [3] 0.999 | [4] 0.946 | [5] 0.942 | [6] 0.951 | [7] 0.996 | [8] 0.992

CC1(C)/C(=N/OC(=O)c2cccc(C(F)(F)F)c2)[C@]2(C)CCC1C2
inactive: S. cerevisiae deletion strains, locus YAL013W, strain DEP1, hits give low values 1.01 | S. cerevisiae deletion strains, locus YBR229C, strain ROT2, hits give low values 1.01 | S. cerevisiae deletion strains, locus YDL101C, strain DUN1, hits give low values 1.04 | S. cerevisiae deletion strains, locus YDL134C, strain PPH21, hits give low values 1 | S. cerevisiae deletion strains, locus YDR150W, strain NUM1, hits give low values 0.989 | S. cerevisiae deletion strains, locus YEL061C, strain CIN8, hits give low values 1.04 | S. cerevisiae deletion strains, locus YGR078C, strain PAC10, hits give low values 0.996 | S. cerevisiae deletion strains, locus YGR229C, strain SMI1, hits give low values 0.999 | [1] 0.88 | S. cerevisiae deletion strains, locus YHR087W, strain rtc3, hits give low values 0.99 | S. cerevisiae deletion strains, locus YJR043C, strain POL32, hits give low values 0.978 | S. cerevisiae deletion strains, locus YJR075W, strain HOC1, hits give low values 0.979 | S. cerevisiae deletion strains, locus YKL190W, strain CNB1, hits give low values 1.01 | S. cerevisiae deletion strains, locus YLR039C, strain RIC1, hits give low values 0.977 | S. cerevisiae deletion strains, locus YLR058C, strain SHM2 (second series), hits give low values 1.01 | S. cerevisiae deletion strains, locus YLR085C, strain ARP6, hits give low values 1 | S. cerevisiae deletion strains, locus YLR262C, strain YPT6, hits give low values 0.964 | S. cerevisiae deletion strains, locus YMR219W, strain ESC1, hits give low values 0.987 | S. cerevisiae deletion strains, locus YMR263W, strain SAP30, hits give low values 0.967 | S. cerevisiae deletion strains, locus YMR307W, strain GAS1, hits give low values 0.741 | S. cerevisiae deletion strains, locus YNL128W, strain TEP1, hits give low values 1.01 | S. cerevisiae deletion strains, locus YNL153C, strain GIM3, hits give low values 0.963 | S. cerevisiae deletion strains, locus YNL298W, strain CLA4 (second series), hits give low values 0.987 | S. cerevisiae deletion strains, locus YNL322C, strain KRE1, hits give low values 1.02 | S. cerevisiae deletion strains, locus YNR030W, strain Alg12, hits give low values 1.01 | S. cerevisiae deletion strains, locus YOL006C, strain TOP1, hits give low values 0.898 | S. cerevisiae deletion strains, locus YPL055C, strain LGE1, hits give low values 1 | S. cerevisiae deletion strains, locus YPL241C, strain CIN2, hits give low values 1.01 | S. cerevisiae deletion strains, locus YPR135W, strain CTF4, hits give low values 1.06 | S. cerevisiae strains, strain wild type, hits give low values 0.999
active: S. cerevisiae deletion strains, locus YML094W, strain GIM5, hits give low values 1.18 [resistant]
